Source: the supplement of paper PMC10849652
The full data set covers some 8,800 targets. This sample favours those with a hit. About 0.5% of all pairs of compound and target were hits.

Columns and labels:
Assay in all cases: log2 fold change, soluble protein after heating vs DMSO (PISA); higher = thermal stabilisation; K562 lysate, 10 uM; active = over 0.2 and 3.5 SD of the protein, either way, in both replicates (recomputed)
[1] = compound: NCC(=O)Nc1ccc(-n2nc(C(F)(F)F)cc2-c2ccc3c(ccc4ccccc43)c2)cc1
Procedure, shortened: (§1)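 Dounce homogenisation of K562 pellets in PBS pH 7.4 with 1 mM MgCl2 produced a crude extract, used at 1 mg/mL protein. Exposure to 10 μM compound lasted 30 min, and aliquots were then heated for 3 min across 48°C-58°C, pooled and brought to 0.5% NP-40 at 4°C. The supernatant after 21,000xg for 90 min was quantified by TMTpro 16plex LC-MS/MS with channel sums equalised. Duplicate values are given as log-two fold change in thermal stability relative to solvent controls.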

[2] = compound: O=C(CCCCCCC(=O)Nc1ccccc1)NO [vorinostat]
Procedure, shortened: as §1

[3] = compound: O=C(O)c1ccc2c(c1)nc(Nc1cccc(Cl)c1)c1ccncc12 [silmitasertib]
Procedure, shortened: as §1

[4] = compound: O=C1NC(=O)C(c2cnc3ccccn23)=C1c1cn2c3c(cc(F)cc13)CN(C(=O)N1CCCCC1)CC2
Procedure, shortened: as §1

[5] = compound: c1cn2cc(-c3ccc4cn[nH]c4c3)nc(Nc3ccc(N4CCOCC4)cc3)c2n1 [entospletinib]
Procedure, shortened: as §1

Measured: log2 fold change

NLRP2 (UniProt Q9NX02)
Sequence of UniProt Q9NX02 (Q9NX02 whole entry, looked up): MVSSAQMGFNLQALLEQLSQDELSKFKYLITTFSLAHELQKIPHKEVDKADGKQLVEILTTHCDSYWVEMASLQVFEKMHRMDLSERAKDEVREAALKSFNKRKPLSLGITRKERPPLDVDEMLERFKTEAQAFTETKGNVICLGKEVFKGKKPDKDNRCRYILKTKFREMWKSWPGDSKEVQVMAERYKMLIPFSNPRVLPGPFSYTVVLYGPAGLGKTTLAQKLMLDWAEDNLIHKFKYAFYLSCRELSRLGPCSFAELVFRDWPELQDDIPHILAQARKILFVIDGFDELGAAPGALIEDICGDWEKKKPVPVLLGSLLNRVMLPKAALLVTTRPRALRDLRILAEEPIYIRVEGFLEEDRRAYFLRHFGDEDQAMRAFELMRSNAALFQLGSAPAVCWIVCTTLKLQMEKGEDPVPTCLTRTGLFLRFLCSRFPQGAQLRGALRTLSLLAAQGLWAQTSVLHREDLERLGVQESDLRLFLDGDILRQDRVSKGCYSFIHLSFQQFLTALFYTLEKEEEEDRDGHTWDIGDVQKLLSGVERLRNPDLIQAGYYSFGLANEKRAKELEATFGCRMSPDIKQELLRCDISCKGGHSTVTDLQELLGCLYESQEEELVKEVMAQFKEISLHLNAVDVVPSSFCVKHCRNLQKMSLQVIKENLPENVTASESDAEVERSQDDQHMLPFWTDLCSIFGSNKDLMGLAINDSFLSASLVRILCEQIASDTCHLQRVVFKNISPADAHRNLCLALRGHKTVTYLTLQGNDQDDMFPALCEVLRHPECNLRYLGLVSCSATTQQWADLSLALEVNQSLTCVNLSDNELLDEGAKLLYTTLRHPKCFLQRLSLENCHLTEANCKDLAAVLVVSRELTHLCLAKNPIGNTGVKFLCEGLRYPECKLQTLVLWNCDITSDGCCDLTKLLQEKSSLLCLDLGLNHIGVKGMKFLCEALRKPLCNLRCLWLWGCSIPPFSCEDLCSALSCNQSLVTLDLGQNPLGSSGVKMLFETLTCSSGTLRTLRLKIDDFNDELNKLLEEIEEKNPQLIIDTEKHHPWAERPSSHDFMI
inactive: [1] -0.031 | [3] 0.062 | [4] -0.015 | [5] 0.011
active: [2] -0.528

NUP133 (UniProt Q8WUM0)
Sequence of UniProt Q8WUM0 (Q8WUM0 whole entry, looked up): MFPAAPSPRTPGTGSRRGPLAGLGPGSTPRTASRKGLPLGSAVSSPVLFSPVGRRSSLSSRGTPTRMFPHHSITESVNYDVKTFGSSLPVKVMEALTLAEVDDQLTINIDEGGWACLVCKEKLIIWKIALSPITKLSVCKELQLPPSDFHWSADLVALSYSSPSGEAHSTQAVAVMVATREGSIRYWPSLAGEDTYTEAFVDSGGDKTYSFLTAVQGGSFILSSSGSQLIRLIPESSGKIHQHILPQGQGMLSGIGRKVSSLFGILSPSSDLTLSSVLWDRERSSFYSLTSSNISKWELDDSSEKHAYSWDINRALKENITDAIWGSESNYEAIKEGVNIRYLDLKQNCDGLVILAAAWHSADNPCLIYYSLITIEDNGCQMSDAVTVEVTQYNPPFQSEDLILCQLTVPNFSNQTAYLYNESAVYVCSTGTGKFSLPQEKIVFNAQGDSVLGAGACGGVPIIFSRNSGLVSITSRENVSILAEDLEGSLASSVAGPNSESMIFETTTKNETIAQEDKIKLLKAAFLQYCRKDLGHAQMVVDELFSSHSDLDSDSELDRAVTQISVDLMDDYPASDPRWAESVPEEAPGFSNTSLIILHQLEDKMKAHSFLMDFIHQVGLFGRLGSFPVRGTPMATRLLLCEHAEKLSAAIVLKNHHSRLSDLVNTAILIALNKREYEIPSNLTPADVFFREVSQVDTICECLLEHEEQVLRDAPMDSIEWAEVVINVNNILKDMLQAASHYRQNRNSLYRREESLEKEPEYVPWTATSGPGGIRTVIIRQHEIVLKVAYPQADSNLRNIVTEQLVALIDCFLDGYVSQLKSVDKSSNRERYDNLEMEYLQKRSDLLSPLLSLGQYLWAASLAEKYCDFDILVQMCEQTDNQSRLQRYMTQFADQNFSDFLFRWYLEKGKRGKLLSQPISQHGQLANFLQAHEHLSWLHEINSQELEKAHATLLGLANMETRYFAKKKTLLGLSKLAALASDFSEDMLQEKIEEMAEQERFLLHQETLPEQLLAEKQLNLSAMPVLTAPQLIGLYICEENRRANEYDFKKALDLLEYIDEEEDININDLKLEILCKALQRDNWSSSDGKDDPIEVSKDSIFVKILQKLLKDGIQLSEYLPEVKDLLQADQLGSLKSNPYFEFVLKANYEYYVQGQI
inactive: [1] 0.045 | [2] -0.195 | [3] 0.052 | [4] 0.011 | [5] -0.033

NIT2 (UniProt Q9NQR4)
Sequence of UniProt Q9NQR4 (Q9NQR4 whole entry, looked up): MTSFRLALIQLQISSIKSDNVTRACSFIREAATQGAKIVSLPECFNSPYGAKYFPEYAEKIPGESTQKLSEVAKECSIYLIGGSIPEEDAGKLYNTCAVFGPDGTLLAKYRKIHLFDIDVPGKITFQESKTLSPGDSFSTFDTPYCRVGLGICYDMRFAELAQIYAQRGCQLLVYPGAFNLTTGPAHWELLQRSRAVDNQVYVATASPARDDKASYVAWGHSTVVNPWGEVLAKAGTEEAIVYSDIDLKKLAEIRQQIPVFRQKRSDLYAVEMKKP
inactive: [1] -0.001 | [3] -0.001 | [4] -0.007 | [5] 0.004
active: [2] 0.346
